# According to PubChem BioAssay AID1159580 (chemical genetic matrix, 2015):
# The campaign covered roughly 5,500 compounds. About 2,000 (36%) were called active. Inconclusive results (about 18%) are left out. The list shows a part of the results. A number with no mark means an inactive call. Cut-off read from the data, not from the text of the source: active = normalized growth mostly below about 0.91 (no sharp cut-off); inconclusive = no clear call, values can overlap the other calls; inactive = mostly above about 0.92.
# Assay: chemical genetic growth profiling, strain panel (AID 1159580);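 note: tested at 20 µM; growth read once vehicle control cultures reached saturation at 30 °C; 1 = growth at the plate median or of vehicle wells; lower values mean less growth of the strain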
# Details: S. cerevisiae deletion strains, growth OD
# [1] = locus YHR030C, strain SLT2, hits give low values
# [2] = locus YHR079C, strain IRE1, hits give low values
# [3] = locus YJL095W, strain BCK1, hits give low values
# [4] = locus YJR066W, strain TOR1, hits give low values
# [5] = locus YLR113W, strain HOG1, hits give low values
# [6] = locus YNL183C, strain NPR1, hits give low values
# [7] = locus YOR231W, strain MKK1, hits give low values
# [8] = locus YPL256C, strain CLN2, hits give low values
compound,measurement,setting,value
CC(N)C12CC3CC(CC(C3)C1)C2 (centres undefined),normalized growth,[1],0.992
same,normalized growth,[2],0.977
same,normalized growth,[3],0.989
same,normalized growth,[4],0.935
same,normalized growth,[5],1.02
same,normalized growth,[6],0.944
same,normalized growth,[7],1.01
same,normalized growth,[8],0.979
CCCCNC(=S)N/N=C\c1cc(Cl)cc(Cl)c1O,normalized growth,"locus YAR019C, strain CDC15, hits give low values",0.929
same,normalized growth,"locus YBL105C, strain PKC1, hits give low values",0.928
same,normalized growth,"locus YBR135W, strain CKS1, hits give low values",0.922
same,normalized growth,"locus YBR136W, strain MEC1, hits give low values",0.924
same,normalized growth,"locus YBR160W, strain CDC28, hits give low values",0.941
same,normalized growth,"locus YDL017W, strain CDC7, hits give low values",0.926
same,normalized growth,"locus YDL028C, strain MPS1, hits give low values",0.926
same,normalized growth,"locus YDL101C, strain DUN1, hits give low values",0.97
same,normalized growth,"locus YDL108W, strain KIN28, hits give low values",0.922
same,normalized growth,"locus YDL132W, strain cdc53, hits give low values",0.917
same,normalized growth,"locus YDL214C, strain PRR2, hits give low values",0.65 (active)
same,normalized growth,"locus YDR052C, strain DBF4, hits give low values",0.941
same,normalized growth,"locus YDR054C, strain cdc34, hits give low values",0.914
same,normalized growth,"locus YDR226W, strain ADK1, hits give low values",0.924
same,normalized growth,"locus YDR477W, strain SNF1, hits give low values",0.513 (active)
same,normalized growth,"locus YER123W, strain YCK3, hits give low values",0.519 (active)
same,normalized growth,"locus YER133W, strain GLC7, hits give low values",0.601 (active)
same,normalized growth,"locus YFL009W, strain cdc4, hits give low values",0.913
same,normalized growth,"locus YFL029C, strain CAK1, hits give low values",0.936
same,normalized growth,"locus YFR003C, strain YPI1, hits give low values",0.918
same,normalized growth,"locus YFR019W, strain FAB1, hits give low values",0.785
same,normalized growth,"locus YFR028C, strain CDC14, hits give low values",0.924
same,normalized growth,"locus YGR040W, strain KSS1, hits give low values",0.531 (active)
same,normalized growth,"locus YGR052W, strain FMP48, hits give low values",0.195 (active)
same,normalized growth,"locus YGR092W, strain DBF2, hits give low values",0.35 (active)
same,normalized growth,[1],0.275 (active)
same,normalized growth,[2],0.601
same,normalized growth,"locus YHR082C, strain KSP1, hits give low values",0.242 (active)
same,normalized growth,"locus YHR205W, strain SCH9, hits give low values",0.236 (active)
same,normalized growth,"locus YIL147C, strain SLN1, hits give low values",0.923
same,normalized growth,[3],0.352 (active)
same,normalized growth,"locus YJL128C, strain PBS2, hits give low values",0.897
same,normalized growth,"locus YJL157C, strain FAR1, hits give low values",0.63 (active)
same,normalized growth,"locus YJR016C, strain ILV3, hits give low values",0.922
same,normalized growth,"locus YJR066W, strain TOR1 (second series), hits give low values",0.58 (active)
same,normalized growth,[4],0.289 (active)
same,normalized growth,"locus YKL048C, strain ELM1, hits give low values",0.637 (active)
same,normalized growth,"locus YKL067W, strain YNK1, hits give low values",0.676 (active)
same,normalized growth,"locus YKL101W, strain HSL1, hits give low values",0.385 (active)
same,normalized growth,"locus YKL193C, strain SDS22, hits give low values",0.916
same,normalized growth,"locus YKL203C, strain TOR2, hits give low values",0.249 (active)
same,normalized growth,[5],0.444 (active)
same,normalized growth,"locus YLR133W, strain CKI1, hits give low values",0.49 (active)
same,normalized growth,"locus YLR403W, strain SFP1, hits give low values",0.302 (active)
same,normalized growth,"locus YML070W, strain DAK1, hits give low values",0.603 (active)
same,normalized growth,"locus YMR001C, strain CDC5, hits give low values",0.913
same,normalized growth,"locus YMR205C, strain PFK2 (second series), hits give low values",0.603 (active)
same,normalized growth,"locus YMR277W, strain FCP1, hits give low values",0.905
same,normalized growth,"locus YNL006W, strain LST8, hits give low values",0.934
same,normalized growth,"locus YNL020C, strain ARK1, hits give low values",0.44 (active)
same,normalized growth,"locus YNL161W, strain CBK1, hits give low values",0.932
same,normalized growth,[6],0.318 (active)
same,normalized growth,"locus YNL207W, strain RIO2, hits give low values",0.922
same,normalized growth,"locus YNL222W, strain SSU72, hits give low values",0.933
same,normalized growth,"locus YNL307C, strain MCK1 (second series), hits give low values",0.362 (active)
same,normalized growth,"locus YOL078W, strain AVO1, hits give low values",0.912
same,normalized growth,"locus YOL136C, strain PFK27, hits give low values",0.713
same,normalized growth,"locus YOR061W, strain CKA2, hits give low values",0.538 (active)
same,normalized growth,"locus YOR119C, strain RIO1, hits give low values",0.343 (active)
same,normalized growth,[7],0.591
same,normalized growth,"locus YOR329C, strain SCD5, hits give low values",0.924
same,normalized growth,"locus YPL031C, strain PHO85, hits give low values",0.477 (active)
same,normalized growth,"locus YPL153C, strain RAD53, hits give low values",0.495 (active)
same,normalized growth,"locus YPL204W, strain HRR25, hits give low values",0.488 (active)
same,normalized growth,"locus YPL209C, strain IPL1, hits give low values",0.928
same,normalized growth,[8],0.457 (active)
same,normalized growth,"locus YPR025C, strain CCL1, hits give low values",0.931
same,normalized growth,"locus YPR106W, strain ISR1, hits give low values",0.908
same,normalized growth,"locus YPR111W, strain DBF20, hits give low values",0.933
same,normalized growth,"strain NNK1, hits give low values",0.787 (active)
same,normalized growth,"strain TSCII, hits give low values",0.918
